# Test results as given in ChEMBL document CHEMBL1961873, “Compounds: GSK PKIS; Assays: Nanosyn kinase panel” (2012).
# Columns and labels:
# [1] = target: T1, Tyrosine-protein kinase receptor TYRO3 (Homo sapiens) (UniProt Q06418); conditions: at 1 µM
# T1 sequence (whole entry): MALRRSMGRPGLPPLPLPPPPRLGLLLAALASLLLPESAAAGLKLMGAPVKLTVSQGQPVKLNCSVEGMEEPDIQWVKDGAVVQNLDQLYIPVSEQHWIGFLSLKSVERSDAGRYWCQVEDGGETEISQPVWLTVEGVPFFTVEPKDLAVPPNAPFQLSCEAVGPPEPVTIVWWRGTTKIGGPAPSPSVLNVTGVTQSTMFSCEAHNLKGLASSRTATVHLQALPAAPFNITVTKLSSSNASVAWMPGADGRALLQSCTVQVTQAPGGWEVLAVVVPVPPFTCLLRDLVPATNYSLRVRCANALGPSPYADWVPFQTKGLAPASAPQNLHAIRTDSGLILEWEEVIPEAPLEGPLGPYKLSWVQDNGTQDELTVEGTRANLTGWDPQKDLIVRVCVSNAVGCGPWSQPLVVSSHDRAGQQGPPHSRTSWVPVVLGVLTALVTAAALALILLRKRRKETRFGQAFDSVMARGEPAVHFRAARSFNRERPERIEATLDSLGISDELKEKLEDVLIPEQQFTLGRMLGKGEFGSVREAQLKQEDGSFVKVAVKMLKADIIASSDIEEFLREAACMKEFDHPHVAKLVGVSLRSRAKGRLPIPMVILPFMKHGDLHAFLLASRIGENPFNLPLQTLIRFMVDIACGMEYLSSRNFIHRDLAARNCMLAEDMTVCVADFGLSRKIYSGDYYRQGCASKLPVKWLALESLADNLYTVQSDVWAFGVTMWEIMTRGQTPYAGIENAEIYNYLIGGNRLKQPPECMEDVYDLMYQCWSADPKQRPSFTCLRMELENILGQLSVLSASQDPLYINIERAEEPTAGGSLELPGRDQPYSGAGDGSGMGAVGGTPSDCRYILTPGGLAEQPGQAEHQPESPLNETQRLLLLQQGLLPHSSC
# [2] = target: Tyrosine-protein kinase Yes (Homo sapiens) (UniProt P07947); conditions: at 0.1 µM
# Chain of Tyrosine-protein kinase Yes (Homo sapiens) (P07947 2-543 limits assumed): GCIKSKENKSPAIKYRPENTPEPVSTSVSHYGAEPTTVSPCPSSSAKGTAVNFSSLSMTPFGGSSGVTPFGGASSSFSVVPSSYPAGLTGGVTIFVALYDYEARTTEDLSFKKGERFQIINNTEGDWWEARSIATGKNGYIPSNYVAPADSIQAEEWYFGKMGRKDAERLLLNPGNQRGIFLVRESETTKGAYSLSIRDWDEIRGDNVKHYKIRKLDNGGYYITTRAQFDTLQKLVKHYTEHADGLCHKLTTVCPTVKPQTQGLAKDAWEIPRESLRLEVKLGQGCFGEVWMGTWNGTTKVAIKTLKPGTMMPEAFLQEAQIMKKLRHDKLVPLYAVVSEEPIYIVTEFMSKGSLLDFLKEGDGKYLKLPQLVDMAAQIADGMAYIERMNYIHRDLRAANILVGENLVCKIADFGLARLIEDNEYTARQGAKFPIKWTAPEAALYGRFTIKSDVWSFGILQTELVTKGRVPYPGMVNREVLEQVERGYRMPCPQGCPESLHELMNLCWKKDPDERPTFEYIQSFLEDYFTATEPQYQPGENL
# [3] = target: Tyrosine-protein kinase Yes (Homo sapiens) (UniProt P07947); conditions: at 1 µM
# [4] = target: T2, Tyrosine-protein kinase ZAP-70 (Homo sapiens) (UniProt P43403); conditions: at 0.1 µM
# T2 sequence (whole entry): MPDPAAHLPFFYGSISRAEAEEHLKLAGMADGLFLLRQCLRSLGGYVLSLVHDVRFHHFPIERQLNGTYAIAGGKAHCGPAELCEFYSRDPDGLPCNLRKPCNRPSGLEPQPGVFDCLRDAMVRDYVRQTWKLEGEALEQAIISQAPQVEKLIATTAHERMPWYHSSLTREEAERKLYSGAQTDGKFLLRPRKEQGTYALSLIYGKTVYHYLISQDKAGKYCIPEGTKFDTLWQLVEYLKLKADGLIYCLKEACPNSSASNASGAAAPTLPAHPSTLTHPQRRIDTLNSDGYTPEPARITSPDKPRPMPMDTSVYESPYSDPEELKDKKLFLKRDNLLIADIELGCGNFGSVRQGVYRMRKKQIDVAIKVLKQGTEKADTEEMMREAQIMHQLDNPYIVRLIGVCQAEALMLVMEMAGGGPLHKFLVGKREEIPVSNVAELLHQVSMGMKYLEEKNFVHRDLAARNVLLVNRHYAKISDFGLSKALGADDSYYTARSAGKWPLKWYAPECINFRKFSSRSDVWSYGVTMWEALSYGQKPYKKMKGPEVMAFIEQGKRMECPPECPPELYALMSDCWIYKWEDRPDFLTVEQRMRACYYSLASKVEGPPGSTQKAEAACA
# [5] = target: T2, Tyrosine-protein kinase ZAP-70 (Homo sapiens); conditions: at 1 µM
# [6] = target: Serine/threonine-protein kinase B-raf (Homo sapiens) (UniProt P15056); conditions: at 0.1 µM
# Chain of Serine/threonine-protein kinase B-raf (Homo sapiens) (P15056 whole entry): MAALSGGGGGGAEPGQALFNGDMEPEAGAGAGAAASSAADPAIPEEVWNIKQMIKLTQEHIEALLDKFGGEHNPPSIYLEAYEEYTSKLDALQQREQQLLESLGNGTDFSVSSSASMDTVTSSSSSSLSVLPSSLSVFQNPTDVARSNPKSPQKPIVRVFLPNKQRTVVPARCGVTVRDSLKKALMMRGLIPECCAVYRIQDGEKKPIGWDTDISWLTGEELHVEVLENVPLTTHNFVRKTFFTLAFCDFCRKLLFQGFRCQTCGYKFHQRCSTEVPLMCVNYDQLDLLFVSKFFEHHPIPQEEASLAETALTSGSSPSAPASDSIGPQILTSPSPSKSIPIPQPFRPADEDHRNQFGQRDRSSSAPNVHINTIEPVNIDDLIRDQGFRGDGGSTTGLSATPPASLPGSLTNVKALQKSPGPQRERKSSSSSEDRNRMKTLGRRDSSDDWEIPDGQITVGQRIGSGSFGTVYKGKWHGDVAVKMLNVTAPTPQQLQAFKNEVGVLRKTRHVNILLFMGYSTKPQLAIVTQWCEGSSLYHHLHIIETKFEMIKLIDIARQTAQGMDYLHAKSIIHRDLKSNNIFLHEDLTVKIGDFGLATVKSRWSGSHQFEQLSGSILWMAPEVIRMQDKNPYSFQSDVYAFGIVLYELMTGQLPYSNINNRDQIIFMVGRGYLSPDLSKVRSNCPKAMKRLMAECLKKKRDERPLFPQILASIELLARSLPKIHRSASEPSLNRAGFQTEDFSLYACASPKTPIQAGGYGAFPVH
# [7] = target: Serine/threonine-protein kinase B-raf (Homo sapiens) (UniProt P15056); conditions: at 1 µM
# [8] = test system: Serine/threonine-protein kinase B-raf (Homo sapiens), P15056 [V600E]; conditions: at 0.1 µM
# Chain of Serine/threonine-protein kinase B-raf (Homo sapiens), P15056 [V600E] (P15056 whole entry V600E): as the sequence (P15056 whole entry) above, with V600E counted along it
# [9] = test system: Serine/threonine-protein kinase B-raf (Homo sapiens), P15056 [V600E]; conditions: at 1 µM
# [10] = target: RAF proto-oncogene serine/threonine-protein kinase (Homo sapiens) (UniProt P04049); conditions: at 0.1 µM
# Chain of RAF proto-oncogene serine/threonine-protein kinase (Homo sapiens) (P04049 whole entry): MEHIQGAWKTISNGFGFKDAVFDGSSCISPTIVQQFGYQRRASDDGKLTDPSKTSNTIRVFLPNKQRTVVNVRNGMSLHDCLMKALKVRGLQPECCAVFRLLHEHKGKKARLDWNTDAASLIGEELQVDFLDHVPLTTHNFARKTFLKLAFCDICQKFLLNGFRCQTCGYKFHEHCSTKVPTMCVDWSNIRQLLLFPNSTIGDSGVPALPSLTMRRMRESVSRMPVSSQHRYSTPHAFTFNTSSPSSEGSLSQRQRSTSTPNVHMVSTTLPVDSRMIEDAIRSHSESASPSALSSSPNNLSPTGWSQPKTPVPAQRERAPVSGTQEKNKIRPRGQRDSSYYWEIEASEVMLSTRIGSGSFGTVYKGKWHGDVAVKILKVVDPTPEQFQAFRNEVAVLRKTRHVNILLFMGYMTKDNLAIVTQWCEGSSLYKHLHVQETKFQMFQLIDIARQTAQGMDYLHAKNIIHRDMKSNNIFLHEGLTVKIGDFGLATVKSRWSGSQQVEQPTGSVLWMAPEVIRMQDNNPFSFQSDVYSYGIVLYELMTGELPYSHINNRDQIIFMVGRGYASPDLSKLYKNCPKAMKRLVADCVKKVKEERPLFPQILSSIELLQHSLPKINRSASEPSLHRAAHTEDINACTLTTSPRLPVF
# [11] = target: RAF proto-oncogene serine/threonine-protein kinase (Homo sapiens) (UniProt P04049); conditions: at 1 µM
# [12] = target: T3, Interleukin-1 receptor-associated kinase 4 (Homo sapiens) (UniProt Q9NWZ3); conditions: at 0.1 µM
# T3 sequence (whole entry): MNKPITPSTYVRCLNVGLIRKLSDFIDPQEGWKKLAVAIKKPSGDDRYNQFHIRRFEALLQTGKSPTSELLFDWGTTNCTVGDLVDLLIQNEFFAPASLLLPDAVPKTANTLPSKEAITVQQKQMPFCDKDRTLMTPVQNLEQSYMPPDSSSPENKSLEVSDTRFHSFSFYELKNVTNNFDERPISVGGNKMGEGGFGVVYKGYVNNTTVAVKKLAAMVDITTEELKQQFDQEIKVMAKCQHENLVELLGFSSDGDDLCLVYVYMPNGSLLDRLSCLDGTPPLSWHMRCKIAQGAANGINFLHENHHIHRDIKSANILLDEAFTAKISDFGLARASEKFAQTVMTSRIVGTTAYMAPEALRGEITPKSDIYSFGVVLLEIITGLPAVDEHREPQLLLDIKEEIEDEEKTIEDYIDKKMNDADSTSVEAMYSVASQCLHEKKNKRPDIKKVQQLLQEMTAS
# [13] = target: T3, Interleukin-1 receptor-associated kinase 4 (Homo sapiens); conditions: at 1 µM
# [14] = target: Leucine-rich repeat serine/threonine-protein kinase 2 (Homo sapiens) (UniProt Q5S007); conditions: at 0.1 µM
# Chain of Leucine-rich repeat serine/threonine-protein kinase 2 (Homo sapiens) (Q5S007 whole entry): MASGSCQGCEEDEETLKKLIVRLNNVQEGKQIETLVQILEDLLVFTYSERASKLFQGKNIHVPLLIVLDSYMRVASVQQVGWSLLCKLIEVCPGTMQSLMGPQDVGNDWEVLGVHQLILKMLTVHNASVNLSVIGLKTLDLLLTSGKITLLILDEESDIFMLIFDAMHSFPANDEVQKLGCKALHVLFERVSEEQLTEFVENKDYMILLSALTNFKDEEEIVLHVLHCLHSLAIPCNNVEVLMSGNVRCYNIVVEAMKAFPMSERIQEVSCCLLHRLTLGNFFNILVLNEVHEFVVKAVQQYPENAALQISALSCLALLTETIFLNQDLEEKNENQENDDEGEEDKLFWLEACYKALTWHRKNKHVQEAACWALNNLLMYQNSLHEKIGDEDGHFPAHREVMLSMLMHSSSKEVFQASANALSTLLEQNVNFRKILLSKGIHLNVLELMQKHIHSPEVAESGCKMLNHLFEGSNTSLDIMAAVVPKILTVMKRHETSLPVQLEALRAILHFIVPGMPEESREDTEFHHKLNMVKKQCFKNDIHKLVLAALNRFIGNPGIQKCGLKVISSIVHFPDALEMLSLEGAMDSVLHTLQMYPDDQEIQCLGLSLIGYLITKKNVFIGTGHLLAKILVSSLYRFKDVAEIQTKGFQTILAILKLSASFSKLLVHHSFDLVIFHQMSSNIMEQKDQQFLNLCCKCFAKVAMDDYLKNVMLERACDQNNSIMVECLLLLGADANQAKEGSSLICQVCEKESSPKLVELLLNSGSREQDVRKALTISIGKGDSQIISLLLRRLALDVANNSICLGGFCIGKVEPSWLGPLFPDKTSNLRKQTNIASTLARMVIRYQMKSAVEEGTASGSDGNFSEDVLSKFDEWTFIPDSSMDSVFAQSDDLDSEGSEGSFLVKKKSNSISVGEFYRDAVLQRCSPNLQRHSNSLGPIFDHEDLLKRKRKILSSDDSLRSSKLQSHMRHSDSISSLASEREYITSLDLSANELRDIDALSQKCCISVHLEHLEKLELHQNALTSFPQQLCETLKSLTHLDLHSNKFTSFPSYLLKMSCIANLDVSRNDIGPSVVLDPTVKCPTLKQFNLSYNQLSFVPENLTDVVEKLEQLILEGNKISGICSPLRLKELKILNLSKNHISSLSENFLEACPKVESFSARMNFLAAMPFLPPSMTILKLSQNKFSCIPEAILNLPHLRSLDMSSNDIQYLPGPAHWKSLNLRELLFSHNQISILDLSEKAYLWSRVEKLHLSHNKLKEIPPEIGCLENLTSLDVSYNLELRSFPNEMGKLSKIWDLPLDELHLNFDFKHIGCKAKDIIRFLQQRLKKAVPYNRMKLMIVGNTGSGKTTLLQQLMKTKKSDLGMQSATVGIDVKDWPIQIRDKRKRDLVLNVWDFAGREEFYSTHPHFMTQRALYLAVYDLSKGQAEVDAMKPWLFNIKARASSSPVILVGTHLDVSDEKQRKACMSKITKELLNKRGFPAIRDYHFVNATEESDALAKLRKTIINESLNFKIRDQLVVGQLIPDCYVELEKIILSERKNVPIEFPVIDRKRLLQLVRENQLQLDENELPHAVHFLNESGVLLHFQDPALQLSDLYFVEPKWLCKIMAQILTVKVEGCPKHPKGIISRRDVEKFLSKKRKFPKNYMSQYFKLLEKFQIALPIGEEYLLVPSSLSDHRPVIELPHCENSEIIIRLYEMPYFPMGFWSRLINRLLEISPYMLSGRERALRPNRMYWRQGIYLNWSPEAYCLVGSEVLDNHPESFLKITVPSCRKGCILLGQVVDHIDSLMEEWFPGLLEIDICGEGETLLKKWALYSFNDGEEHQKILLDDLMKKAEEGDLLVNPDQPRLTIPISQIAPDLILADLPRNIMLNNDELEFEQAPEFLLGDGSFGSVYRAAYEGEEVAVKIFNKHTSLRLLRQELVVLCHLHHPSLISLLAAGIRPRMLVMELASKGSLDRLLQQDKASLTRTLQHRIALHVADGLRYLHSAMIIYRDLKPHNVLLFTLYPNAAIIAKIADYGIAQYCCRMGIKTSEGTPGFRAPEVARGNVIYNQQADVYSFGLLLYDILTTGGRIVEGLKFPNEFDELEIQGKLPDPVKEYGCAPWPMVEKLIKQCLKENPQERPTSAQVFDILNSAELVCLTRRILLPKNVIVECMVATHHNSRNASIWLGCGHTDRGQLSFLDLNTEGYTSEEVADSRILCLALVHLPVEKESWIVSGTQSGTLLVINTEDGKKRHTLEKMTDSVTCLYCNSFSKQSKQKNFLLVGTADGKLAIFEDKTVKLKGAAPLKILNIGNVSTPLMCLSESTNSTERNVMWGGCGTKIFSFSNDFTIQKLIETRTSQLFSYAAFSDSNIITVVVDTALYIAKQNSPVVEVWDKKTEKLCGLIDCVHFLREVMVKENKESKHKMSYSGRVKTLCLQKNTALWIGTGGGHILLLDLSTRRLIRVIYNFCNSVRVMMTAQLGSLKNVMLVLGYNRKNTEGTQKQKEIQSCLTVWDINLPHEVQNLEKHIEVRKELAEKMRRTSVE
# [15] = target: Leucine-rich repeat serine/threonine-protein kinase 2 (Homo sapiens) (UniProt Q5S007); conditions: at 1 µM
# [16] = test system: Leucine-rich repeat serine/threonine-protein kinase 2 (Homo sapiens), Q5S007 [G2019S]; conditions: at 0.1 µM
# Chain of Leucine-rich repeat serine/threonine-protein kinase 2 (Homo sapiens), Q5S007 [G2019S] (Q5S007 whole entry G2019S): as the sequence (Q5S007 whole entry) above, with G2019S counted along it
# [17] = test system: Leucine-rich repeat serine/threonine-protein kinase 2 (Homo sapiens), Q5S007 [G2019S]; conditions: at 1 µM
Structure (SMILES),inhibition [1] [%],inhibition [2] [%],inhibition [3] [%],inhibition [4] [%],inhibition [5] [%],inhibition [6] [%],inhibition [7] [%],inhibition [8] [%],inhibition [9] [%],inhibition [10] [%],inhibition [11] [%],inhibition [12] [%],inhibition [13] [%],inhibition [14] [%],inhibition [15] [%],inhibition [16] [%],inhibition [17] [%]
COc1ccc2ncn(-c3cc(O[C@H](C)c4ccccc4Cl)c(C(N)=O)s3)c2c1,3.45,1.1,0.5,-4.58,0.58,5.68,4.96,3.17,3.29,0.5,0.5,1.46,1.82,-2.19,9.87,2.01,20.2
O=C(NCC1CC1)c1ccc(-c2cccc(C(=O)NC3CC3)c2)cc1,0.81,-0.02,-2.38,1.15,1.3,3.46,3.07,1.59,1.43,5.36,7.69,-3.46,0.85,3.26,6.31,1.46,5.03
CS(=O)(=O)CCNCc1ccc(-c2ccc3ncnc(Nc4ccc(OCc5ccccc5)c(Br)c4)c3c2)o1,2.72,4.45,20.7,-2.48,-1.83,4.73,4.32,3.23,2.38,3.26,3.63,0.92,1.52,-4.59,-6.11,-1.19,-0.13
CN(C)CCOc1ccc(-c2cc(-c3ccc4c(c3)CCC4=NO)c(-c3ccncc3)o2)cc1,2.92,2.18,9.45,-2.95,0.13,48.5,85,56.3,86.2,-4.4,39.8,-0.42,0.12,1.03,3.55,1.85,2.48
COc1cc2ncn(-c3cc(OCCc4ccccc4)c(C(N)=O)s3)c2cc1OC,0.83,1.03,4.7,0.43,0.59,3.24,3.36,3.25,3.42,0.38,-9.47,2.95,0.72,4.52,10.8,6.42,32.5
NC(=O)c1ccc(Oc2nccc(-c3c(-c4ccc(F)cc4)ncn3C3CCNCC3)n2)cc1,4.62,4.3,4.13,2.59,4.42,7.51,10.8,4.69,5.64,3.18,0.88,2.75,3.85,0.29,5.49,3.7,7.46
Cc1nnc(-c2ccc(C)c(-c3ccc(C(=O)NCc4ccc(Cl)cc4)cc3)c2)o1,3.57,2.58,5.29,,-3.27,5.55,4.07,6.27,3.85,8.41,-0.47,4.09,2.12,-4.32,-3.04,-2.08,-4
